Experimental findings from PubChem BioAssay (NCI) are described below.

About 83,000 compounds went through this panel and 20% of them were active in at least one assay; those are over-represented in the sample as a whole.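 Cells were grown in 96-well plates and exposed to the test compound at a single concentration for 48 hours; results are reported as percent growth, with values below 10 considered active.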 Unmarked numbers belong to inactive results. Activity calls are given as the source filed them.

Assay in all cases: NCI-60 one-dose screen, 48 h (100 = growth as untreated, 0 = no growth, -100 = all killed)
What all share (details): 10 µM unless noted

The test system of experiment [1] is SR leukemia.
Experiment [2] relates to RPMI-8226 leukemia.
Experiment [3] relates to OVCAR-8 ovarian.
The test system of experiment [4] is OVCAR-5 ovarian.
Experiment [5] has as its system OVCAR-4 ovarian.
Experiment [6] deals with SK-OV-3 ovarian.
Experiment [7] has as its system IGROV1 ovarian.
The subject of experiment [8] is OVCAR-3 ovarian.
The test system of experiment [9] is HS 578T breast.
Experiment [10] relates to NCI/ADR-RES ovarian.

Consider `O=S(=O)(Nc1cc(F)cc(F)c1)c1ccc(-c2cnc(C3CC3)o2)cc1`, for which the growth in [1] is 16.2%; in experiment [2] it was 26.5%; in experiment [3], 49.6%; in experiment [4], 71%; in experiment [5], 67.8%; in experiment [6] it was 60.2%. Moreover, the growth is 34.3% in experiment [7], 2.74% (active) in experiment [8], 14.4% in [9] and 26.4% in experiment [10].
In the case of `COc1c2c(cc3c1C(=O)N[C@@H]1[C@@H](O)[C@@H](O)[C@H](O)C[C@@H]31)OCCO2`, the growth is 92.1% in experiment [1]; 102% in [2]; 100% in [3]; 105% in experiment [4]; 105% in experiment [5]; 98.6% in [6]. Also, the growth is 109% in experiment [7], 104% in experiment [8], 96.2% in [9] and 113% in experiment [10].
For the compound `Cc1ccc(-c2csc(NC(=O)CSc3nc(N)cc(N)n3)n2)cc1`, the growth in experiment [1] was 42.9%; in [2], 44%; in experiment [3], 71%; in [4] it was 91.2%; in [5], 64%; in experiment [6], 88%. The growth is 74.1% in [7], 73.2% in [8], 87.6% in [9] and 51.8% in experiment [10].
With `COc1ccc(-c2cc(C(=O)N3N=C(c4ccc(N)cc4)CC3c3ccc(Cl)cc3)c3ccccc3n2)cc1` (stereo not given), the growth in [1] is 14.5%; in experiment [2], 16.2%; in [3] it was 14.2%; in [4], 51.6%; in experiment [5], 59.6%; in [6], 21.6%. Further, the growth in experiment [7] is 43.9%; in experiment [8] it was 3.86% (active); in [9] it was 16.4%; in experiment [10], 25.5%.
On to `CCOC(=O)C#Cc1c(C(=O)OCC)nnn1[C@@H]1O[C@H](COC)[C@@H](OC)[C@H]1OC`, for which the growth was 8.26% (active) in [1]; 62.5% in [2]; 104% in [3]; 90.1% in experiment [4]; 73.5% in [5]; 92.6% in experiment [6]. Besides, the growth in experiment [7] is 95.1%; in experiment [8], 15.5%; in experiment [9], 97%; in experiment [10], 109%.
Take `CCN(CC)CCOc1ccc2ccc(=O)oc2c1`: the growth in experiment [1] was -3.51% (active); in experiment [2] it was -4.27% (active); in experiment [3], 98.8%; in [4] it was 96%; in [5], 101%; in experiment [6], 92.9%. Further, the growth in [7] was 109%; in [8], 115%; in experiment [9], 109%; in experiment [10] it was 101%.
Take `CNC(=O)c1cc(Oc2ccc3c(c2)sc2nc(-c4ccc(Cl)c(C(F)(F)F)c4)cn23)ccn1`: the growth in experiment [1] was 41.6%; in experiment [2] it was 33.9%; in [3], 52.5%; in experiment [4] it was 100%; in experiment [5] it was 65%; in [6], 78%. Further, the growth in experiment [7] was 86.3%; in experiment [8] it was 74.2%; in [9], 80.3%; in [10] it was 60.9%.
For the compound `O=c1oc2ccccc2cc1-c1nn(-c2ccccc2)cc1-c1nn[nH]n1`, the growth is 92.4% in [1]; 100% in experiment [2]; 104% in [3]; 93.2% in experiment [4]; 97.9% in [5]; 99.8% in experiment [6]. For the same compound, the growth in experiment [7] was 99.1%; in experiment [8], 114%; in experiment [9] it was 105%; in [10], 102%.
For `COc1cc(OC)c2c(=O)c3c(CC=C(C)C)cc(OC)c(O)c3oc2c1`, the growth in experiment [1] was 53.2%; in experiment [2], 81.7%; in experiment [3], 88.6%; in experiment [4] it was 96.2%; in [5], 98.5%; in experiment [6], 96.6%. Moreover, the growth in experiment [7] was 91.7%; in [8], 92.8%; in experiment [9], 88.7%; in experiment [10], 78.8%.
`OC1(c2ccccc2)c2ccccc2N(c2ccccc2)c2ccc(Cl)cc21` (stereo not given): the growth was -28.7% (active) in experiment [1]; -6.58% (active) in experiment [2]; -45% (active) in [3]; -72.3% (active) in experiment [4]; -82.8% (active) in experiment [5]; -89.3% (active) in experiment [6]. Besides, the growth is -94.5% (active) in [7], -98.1% (active) in experiment [8], 4.35% (active) in experiment [9] and 14.8% in experiment [10].
Regarding `CCOC(=O)NC(=S)n1oc(=O)c2ccccc21`, the growth was 114% in experiment [1]; 101% in experiment [2]; 102% in experiment [3]; 96.6% in experiment [4]; 96.5% in experiment [5]; 104% in [6]. Further, the growth is 100% in experiment [7], 105% in experiment [8], 104% in experiment [9] and 105% in experiment [10].
Take `COC(=O)c1c(C)nc(C)c2c1C(=O)C=C(NCc1ccccc1)C2=O`: the growth in [1] is 54.1%; in [2], 88.4%; in experiment [3], 97.8%; in [4], 81.7%; in experiment [5] it was 64.6%; in experiment [6], 91.4%. The growth is 66.7% in experiment [7], 44.1% in [8], 116% in [9] and 81.7% in experiment [10].
Turning to `O=C(Nc1cc(Cl)ccc1O)c1ccccc1Nc1ccnc(C(F)(F)F)c1`, the growth was -26.3% (active) in [1]; -21.5% (active) in experiment [2]; 10.6% in [3]; 68.6% in experiment [4]; 19.8% in experiment [5]; 49.9% in experiment [6]. Also, the growth in experiment [7] is 1.77% (active); in experiment [8], -6.87% (active); in [9], -2.86% (active); in experiment [10], -2.27% (active).
